Results published in the supplement of paper PMC13380429.

Tested on: Vero E6 infected with SARS-CoV-2
Test: inhibition of SARS-CoV-2 cytopathic effect; higher = more antiviral protection, active = above 15
Conditions: 48 h

Measured: inhibition of SARS-CoV-2 cytopathic effect

Cc1cc(N2CCCCC2)nc2ccccc12
inactive: 1 nM -1.33% | 8.33 nM 3.15% | 100 nM -0.88% | 833.33 nM 0.63% | 10000 nM 4.47%

O=C(O)c1ccccc1Nc1cc(Cl)ccc1C(=O)O [lobenzarit]
inactive: 1 nM 0.49% | 8.33 nM -0.08% | 100 nM 0.37% | 833.33 nM 2.27% | 10000 nM -3.63%

C[N+]1(C)CCC(OC(=O)C(c2ccccc2)c2ccccc2)CC1
inactive: 1 nM -1.59% | 8.33 nM 2.05% | 100 nM 1.2% | 833.33 nM 1.67% | 10000 nM 1.67%

Cc1cccc(C)c1OCC(=O)N[C@@H](Cc1ccccc1)[C@@H](O)C[C@H](Cc1ccccc1)NC(=O)[C@H](C(C)C)N1CCCNC1=O [Lopinavir]
inactive: 1 nM 0.81% | 8.33 nM -0.07% | 100 nM 0.62% | 833.33 nM -0.42% | 10000 nM 6.72%

Cn1c(=O)[nH]c2ncn(C)c2c1=O [paraxanthine]
inactive: 1 nM 1.63% | 8.33 nM 1.68% | 100 nM 0.01% | 833.33 nM 2.99% | 10000 nM -0.26%

CCc1cc(/C(C)=N/OCc2ccc(C3CCCCC3)c(C(F)(F)F)c2)ccc1CN1CC(C(=O)O)C1 [siponimod]
inactive: 1 nM -0.21% | 8.33 nM -1.67% | 100 nM -0.01% | 833.33 nM -0.18% | 10000 nM 1.37%

O=C(OCCO)c1ccccc1O [2-hydroxyethyl-salicylate]
inactive: 1 nM 0.19% | 8.33 nM 1.56% | 100 nM -0.09% | 833.33 nM 0.15% | 10000 nM -2.92%
